Measured values published in PubChem BioAssay AID720707 (National Center for Advancing Translational Sciences (NCATS), 2013).
In all, about 360,000 compounds went through this assay and about 270 (0.075%) were called active. Where a call stands in place of a potency, no number is given. This is one part of a sample in which actives are shown more often than they occur. Calls come from the whole dose curve; as a rule, active = well fitted activation curve with a large enough effect; inconclusive = small, poorly fitted or top-dose-only effect; inactive = no such curve, though single readings can be large or run the other way.

What follows are molecules tested against Rap guanine nucleotide exchange factor 3 (Homo sapiens) (UniProt O95398) (assay: qHTS for Agonist of cAMP-regulated guanine nucleotide exchange factor 3 (EPAC1): primary screen). Details: biochemical assay; series mostly up to 154 µM.
Text: In multi-cellular eukaryotic organisms, the effects of cAMP are transduced by two ubiquitously-expressed intracellular cAMP receptors, the classic protein kinase A/cAMP-dependent protein kinase (PKA/cAPK) and the more recently discovered exchange protein directly activated by cAMP/cAMP-regulated guanine nucleotide exchange factor (EPAC/cAMP-GEF). Both PKA and EPAC are ubiquitously expressed in all tissues, and an increase in intracellular cAMP levels will lead to the activation of both PKA and EPAC. Therefore, careful dissections of the individual role and relative contribution of EPAC and PKA within the overall cAMP signaling in various model systems are critical for further elucidating the mechanism of cAMP signaling. To date no EPAC-specific antagonists and agonist, as well as isoform-specific agonists have been reported, and developing EPAC-specific pharmacological probes to determine the physiological functions that EPAC play in the overall cAMP-mediated signaling remains a major challenge within the research field. Furthermore, identified regulators of EPAC may lead to new mechanism-based therapeutic strategies specifically targeting the EPAC / cAMP-signaling components as EPAC has been implicated to play important roles in major human pathological conditions such as diabetes, heart disease, and cancer.
This qHTS will be used to screen the Molecular Libraries Small Molecule Repository (MLSMR) as a concentration-titration series using the NCGC unique quantitative screening (qHTS) platform to find activators for EPAC1. In addition, this assay will also be used as a counterscreen for the EPAC2 qHTS. This fluorescent based assay is developed and validated for EPAC1 that measures exchange using EPAC effector Rap1 complex with BODIPY-GDP, a GDP analog with a tethered fluorophores. Activators are identified by monitoring the change in fluorescence signal as the exchanged free BODIPY-GDP has a reduced fluorescence compared to Rap1-bound BODIPY-GDP. Increase in signal (activation) is the desired outcome for the EPAC1 agonist while no activity in this assay is desired for the EPAC2 agonist counterscreen.
[1] de Rooij, J., Zwartkruis, F. J., Verheijen, M. H., Cool, R. H., Nijman, S. M., Wittinghofer, A., and Bos, J.L. (1998) Nature 396, 474-477
NIH Chemical Genomics Center [NCGC]
NIH Molecular Libraries Probe Centers Network [MLPCN]
Assay Submitter (PI): Xiaodong Cheng, The University of Texas Medical Branch
Briefly, three uL of reagents (100 nM EPAC1, 250 nM RAP1B-BODIPY-GDP, 50 uM GDP) were dispensed into a 1536-well Greiner black solid-bottom medium binding assay plate. Controls and test compounds (23 nL) were transferred to the plate via a Kalypsys pin tool equipped with a 1536-pin array. The plates were centrifuged at 1,000 rpm for 15 seconds followed by 5 minute incubation at room temperature. The assay plates were read at 5 minute intervals for 30 minutes in the ViewLux plate reader using 480nm excitation and 540nm emission filters. The results were normalized to the agonist positive control of 6.5 mM cAMP.
Note: nearly all actives have a fitted effect of over 60% in size.
Potency is the fitted concentration of half-maximal effect.

Sequence of Rap guanine nucleotide exchange factor 3 (Homo sapiens) (O95398 whole entry, looked up): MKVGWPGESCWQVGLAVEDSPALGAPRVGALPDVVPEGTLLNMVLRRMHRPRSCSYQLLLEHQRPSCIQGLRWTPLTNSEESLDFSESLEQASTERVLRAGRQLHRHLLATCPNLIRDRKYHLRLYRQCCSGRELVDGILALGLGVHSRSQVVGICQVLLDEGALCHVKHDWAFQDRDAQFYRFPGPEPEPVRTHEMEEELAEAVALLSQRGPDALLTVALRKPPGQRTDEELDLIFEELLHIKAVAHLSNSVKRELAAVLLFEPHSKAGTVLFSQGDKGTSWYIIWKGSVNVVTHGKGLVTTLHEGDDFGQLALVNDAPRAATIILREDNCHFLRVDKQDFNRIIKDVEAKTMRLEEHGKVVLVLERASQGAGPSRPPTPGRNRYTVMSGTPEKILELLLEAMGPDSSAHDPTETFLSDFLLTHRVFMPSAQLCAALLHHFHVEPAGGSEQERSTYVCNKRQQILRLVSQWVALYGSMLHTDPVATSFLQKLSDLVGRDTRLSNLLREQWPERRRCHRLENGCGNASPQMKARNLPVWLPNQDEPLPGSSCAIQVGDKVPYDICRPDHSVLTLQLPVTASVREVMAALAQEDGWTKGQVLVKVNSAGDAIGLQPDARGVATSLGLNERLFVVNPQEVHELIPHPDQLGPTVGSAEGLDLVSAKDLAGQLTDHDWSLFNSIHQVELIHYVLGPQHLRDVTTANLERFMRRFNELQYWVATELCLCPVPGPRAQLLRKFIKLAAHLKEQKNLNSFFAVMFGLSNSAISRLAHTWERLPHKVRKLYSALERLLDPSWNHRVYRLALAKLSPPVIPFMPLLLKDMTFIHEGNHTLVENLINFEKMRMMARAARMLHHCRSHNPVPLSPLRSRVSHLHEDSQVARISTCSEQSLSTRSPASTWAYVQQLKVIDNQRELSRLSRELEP

Structure (SMILES)	Potency
CCOc1ccc(CC(=O)Nc2ccc(S(=O)(=O)Nc3cc(C)on3)cc2)cc1OCC	inactive
CCN1C(=NCc2ccc(OC)cc2)N[C@@H](CCc2ccccc2)[C@H](C(=O)NCc2ccc(OC)cc2)[C@H]1C	inactive
Cc1cccc(-c2nc(CS(=O)CC(=O)NC(C)CCc3ccccc3)c(C)o2)c1 (stereo unspecified)	inactive
COc1ccc(OC)c(NC(=O)c2cc(-c3cc(F)ccc3OCC3CCCO3)n[nH]2)c1 (stereo unspecified)	inactive
Oc1ccc2ccc3cccc[n+]3c2c1	89.1 µM (active)
COC(=O)CN(c1cccc(C(C)=O)c1)S(C)(=O)=O	inactive
O=C(C1=C(O)C(=O)N(CCOCCO)C1c1ccccn1)c1cccs1 (stereo unspecified)	inactive
CC(=O)c1ccc(N2CCN(S(=O)(=O)c3c(C)[nH]c(=O)[nH]c3=O)CC2)cc1	inactive
O=C(Nc1cc2c3c(c1)CC(=O)N3CCC2)c1ccccc1F	inactive
CC(C)Cc1ccc(S(=O)(=O)N2CCN(C(=O)c3ccco3)CC2)cc1	inactive
O=C1CCC(C(=O)N2CCN(c3ccccc3Cl)CC2)CN1CC1CCCCC1 (stereo unspecified)	inactive
CC(=O)Nc1ccc(S(=O)(=O)NNC(=O)CCc2ccccc2)cc1	inactive
Cc1ccc(S(=O)(=O)N2CCCCC2)cc1C(=O)N(C)CC(=O)Nc1cccc(F)c1	inactive
COc1ccc(NC(=O)NCCN2CCN(c3ccc(C)cc3)CC2)c(Cl)c1	inactive
O=C1CCCN2N=C(SCC(=O)Nc3ccc(Br)cc3)SC2=N1	inactive
Cc1cc([N+](=O)[O-])nn1CC(=O)Nc1ccc(Cc2ccncc2)cc1	inactive
CCNC(=O)c1cnn(-c2ccccc2)c1-c1ccccc1	inactive
O=C(NCCc1ccco1)C(=O)NCCC1CCCCN1S(=O)(=O)c1ccccc1 (stereo unspecified)	inactive
CS(=O)(=O)/C(C#N)=C/c1cccn1S(=O)(=O)c1ccc([N+](=O)[O-])cc1	inactive
O=C(CN1CCc2ccccc2C1)Nc1cccc(S(=O)(=O)N2CCOCC2)c1	inactive
O=S(=O)(c1ccccc1)c1nc(Cc2ccccc2)oc1N1CCOCC1	inactive
Cc1ccc(NC(=O)CN(C)C(=O)COC(=O)c2nccnc2N)cc1	inactive

Structure (SMILES)	Potency
CC[C@H](C)C(=O)N[C@H]1CCCN1C(=O)/C=C/c1ccccc1	inactive
O=C1c2cccnc2C(Nc2ccc(S(=O)(=O)N3CCCCCC3)cc2)N1Cc1ccccc1 (stereo unspecified)	inactive
CCOC(=O)c1cnn2c(SC)ncnc12	inactive
Cc1nn(C)cc1N1C(=O)c2cccc3c(N)ccc(c23)C1=O	89.1 µM (active)
O=C(CSc1nnc2c(n1)[nH]c1ccccc12)NC1CCCCC1	inactive
COc1cc(Cl)c(C)cc1NC(=O)CSc1nnc(CN2CCCC2)o1	inactive
Cc1ccsc1C(=O)N[C@@H](C)c1nnc2ccccn12	inactive
CC(=O)Oc1ccc(Cn2c(C)c(C(=O)NCc3ccc(C#N)cc3)sc2=O)cc1	inactive
CO/N=C/c1cn(-c2ccc(Cl)cc2)nn1	inactive
C=CCN(CC=C)C(=O)COC(=O)c1n[nH]c2ccccc12	inactive
COc1cccc(N2CC(NC(=O)c3ccc4ccccc4c3)CC2=O)c1 (stereo unspecified)	inactive
CCCC(=O)OCC(=O)Nc1cc(Cl)ccc1[N+](=O)[O-]	inactive
CCOC(=O)C1CCN(C(=O)CSc2cc(=O)n(C)c3ccccc23)CC1	inactive
CCOC(=O)C1CCCN(C(=O)c2sc3nc(C)nc(N4CCOCC4)c3c2C)C1 (stereo unspecified)	inactive
NC(=O)c1ccsc1NC(=O)COC(=O)COc1ccc(C=O)cc1	inactive
COCCCNc1nc2ccccc2nc1NS(=O)(=O)c1ccc(F)cc1	inactive
Cc1ccccc1NC(=O)C1CCCN(C(=O)NCc2ccccc2)C1 (stereo unspecified)	inactive
NC(=O)C1CCN(C(=O)c2ccc(-c3ccccc3)cc2)CC1	inactive
Cc1ccc(C)c(S(=O)(=O)N2CCCOC2CNC(=O)C(=O)NC2CCCCC2)c1 (stereo unspecified)	inactive
O=C(NC(=S)Nc1ccc(Br)cc1F)C1CCCCC1	inactive
CCc1cccc(CC)c1N1C(=O)CC(Sc2ccccc2N)C1=O (stereo unspecified)	inactive
COC(=O)[C@@]1(C)[C@H]2C(=O)N(Cc3ccccc3)C(=O)[C@H]2[C@H]2CN=C(SCC3CC3)N21	inactive

Structure (SMILES)	Potency
O=C(C[C@H]1CC[C@H]2[C@@H](COC[C@H](O)CN2C(=O)c2ccccn2)O1)N1CCN(c2ccccc2)CC1	inactive
O=C(C1CCN(c2nnc(-n3cccc3)s2)CC1)N1CCc2ccccc2C1	inactive
CCOC(=O)c1cc(-c2ccc(F)cc2)n(CC(=O)NCc2ccccn2)c1C	inactive
COCCn1c(SCC(=O)N2CCCCCC2)nc2c(c1=O)SCC2	inactive
CN(CC(=O)Nc1ccccc1[N+](=O)[O-])Cc1ccc(Br)cc1	inactive
CCOc1ccc(NC(=O)C2CCN(C(=O)N3CCOc4ccccc43)CC2)cc1	inactive
O=C(c1ccc(CS(=O)Cc2ccccc2Cl)o1)N1CCN(c2ccccc2)CC1 (stereo unspecified)	inactive
Cc1cc(NC(=O)CN2C(=O)NC(C)(CCc3ccccc3)C2=O)no1 (stereo unspecified)	inactive
O=C(O)Cc1csc(NC(=O)CSc2nnnn2-c2ccc(O)cc2)n1	inactive
O=C(NCCC1CCCCN1S(=O)(=O)c1ccc(Cl)cc1)C(=O)NCc1ccco1 (stereo unspecified)	50.1 µM (active)
Cc1ccc2c(c1)N(CC(=O)N1CCC(O)CC1)C(=O)CO2	inactive
CC(C)N1CCC(=NNc2ccc([N+](=O)[O-])cc2S(=O)(=O)N2CCOCC2)CC1	inactive
O=C(NCCC1CCCCN1S(=O)(=O)c1ccccc1)C(=O)NCC1CCCO1 (stereo unspecified)	inactive
CC(C)Oc1ccc(C(=O)NC(C)(C)CO)cc1	inactive
Cc1ccc(NC(=O)CCC(=O)N2CCC(c3ccccc3)=N2)cc1S(=O)(=O)N1CCCCC1	inactive
Cc1cccc(CC(=O)N2CCN=C2SCc2ccc([N+](=O)[O-])cc2)c1	inactive
CC(=O)c1cccc(NC(=O)N2CCCC2C(=O)NCCC(C)C)c1 (stereo unspecified)	inactive
CN1CCN(C2=NCCO2)CC1	inactive
CN1CCN(Cc2nc3c(c(=O)n(C)c(=O)n3C)n2Cc2cccc3ccccc23)CC1	inactive
Cc1ccccc1-n1cc(CNC(=O)C2CCC(=O)N(C3CC3)C2)cn1 (stereo unspecified)	inactive
CS(=O)(=O)N1CCc2cc(C(=O)Nc3ccccc3Br)ccc21	inactive
CCC(C)NC(=O)Cn1nc(C(F)(F)F)c2c1CCC2 (stereo unspecified)	inactive
